The text below walks through data of PubChem BioAssay (NCI).

Molecules are shown by their SMILES. Several values for one entry are separate records, joined by “and”; a condition that tells them apart may be missing. Equal values may be shown once. This is part of a sample that, as a whole, favours compounds with a hit. Of some 79,000 tested, about 15% had one in any assay. Some structures have more than one record in an assay (separate samples or runs), and their calls can disagree. Activity calls are given as the source filed them. Cut-off read from the data, not from the text of the source: active = growth inhibition above about 70%; inactive = the rest.

The nature of test [1]: NCI Yeast Anticancer Drug Screen. Data for the rad50 strain (AID 155).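 Note: 0% = growth of vehicle-only cultures of the same strain.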 The note with it: S. cerevisiae rad50 strain growth inhibition, stronger effect = higher value. In outline: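 Growth of the mutant yeast was measured after compound exposure and referenced to vehicle-treated cultures.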
The nature of test [2]: NCI Yeast Anticancer Drug Screen. Data for the mec2-1 strain (AID 157). The note with it: S. cerevisiae mec2-1 strain, stronger effect = higher value. In outline: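 Growth inhibition is read against vehicle-treated controls after compound exposure of the mec2-1 yeast strain, which is defective in DNA damage repair or cell cycle control.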
A short description of test [3]: NCI Yeast Anticancer Drug Screen. Data for the sgs1 mgt1 strain (AID 161).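 Note: 0% = growth of cultures given vehicle only.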 The note with it: S. cerevisiae sgs1 mgt1 strain, stronger effect = higher value. In outline: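 Growth of a repair-deficient yeast mutant was monitored after compound treatment and expressed as inhibition relative to vehicle-treated cultures.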
The nature of test [4]: NCI Yeast Anticancer Drug Screen. Data for the cln2 rad14 strain (AID 165).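 Note: 0% = growth equal to vehicle treated cultures.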 Particulars: S. cerevisiae cln2 rad14 strain, stronger effect = higher value. A digest of the protocol: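 Growth inhibition, relative to vehicle-treated controls, is the read-out. The test organism is a yeast strain with defined genetic alterations, cln2 rad14.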
A short description of test [5]: NCI Yeast Anticancer Drug Screen. Data for the bub3 strain (AID 167). The note with it: S. cerevisiae bub3 mutant strain, stronger effect = higher value. In outline:
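Whole-cell yeast assay. The mutant strain was incubated with compounds, and growth inhibition was determined by comparison with vehicle-treated cells.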

A short description of test [6]: NCI Yeast Anticancer Drug Screen. Data for the mlh1 rad18 strain (AID 175). The note with it: S. cerevisiae mlh1 rad18 strain growth inhibition, stronger effect = higher value. A digest of the protocol: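 Cells of a genetically altered yeast strain, deficient in DNA damage repair, were treated with compound. Their growth was then compared with that of vehicle-treated cultures to give inhibition.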

[7] abbreviates: at 5.0 µM (retest, dose inferred, filed as 0.5).
Setting [8] is: at 50.0 µM (retest, dose inferred, filed as 5.0).

As to `CC(Br)c1ccccc1` (configuration not stated), the growth inhibition was 1% (inactive) in test [1] (setting [7]); 17% (inactive) in test [1] (setting [8]); 50.2% (inactive) in test [1] (at 50.0 µM); 1% (inactive) in test [2] (setting [7]); 10% (inactive) in test [2] (setting [8]); 26.6% (inactive) in test [2] (at 50.0 µM). Further, the growth inhibition in test [3] (setting [7]) is 2% (inactive); in test [3] (setting [8]) it was 14% (inactive); in test [3] (at 50.0 µM), 40.6% (inactive); in test [4] (setting [7]), 3% (inactive); in test [4] (setting [8]), 7% (inactive); in test [4] (at 50.0 µM) it was -2.05% (inactive). For the same molecule, the growth inhibition in test [5] (setting [7]) is 6% (inactive); in test [5] (setting [8]), 42% (inactive); in test [5] (at 50.0 µM), 65.8% (inactive); in test [6] (setting [7]), 5% (inactive); in test [6] (setting [8]) it was 21% (inactive); in test [6] (at 50.0 µM), 79.6% (active).

On to `CC#C[P+](c1ccccc1)(c1ccccc1)c1ccccc1`, for which the growth inhibition in test [1] (setting [7]) is 98% (active); in test [1] (setting [8]) it was 98% (active); in test [1] (at 50.0 µM) it was 91.2% (active); in test [2] (setting [7]), 87% (active); in test [2] (setting [8]) it was 87% (active); in test [2] (at 50.0 µM), 92.9% (active). In addition, the growth inhibition in test [3] (setting [7]) is 90% (active); in test [3] (setting [8]), 90% (active); in test [3] (at 50.0 µM), 92.8% (active); in test [4] (setting [7]) it was 91% (active); in test [4] (setting [8]), 91% (active); in test [4] (at 50.0 µM), 90.8% (active). In addition, the growth inhibition in test [5] (setting [7]) was 86% (active); in test [5] (setting [8]) it was 86% (active); in test [5] (at 50.0 µM) it was 90.2% (active); in test [6] (setting [7]), 95% (active); in test [6] (setting [8]), 95% (active); in test [6] (at 50.0 µM), 88.8% (active).

Regarding `CC(=O)[O][Hg][c]1cc2c(cc1O)Cc1cc([N+](=O)[O-])ccc1-2`, the growth inhibition is 95% (active) in test [1] (setting [7]); 98% (active) in test [1] (setting [8]); 93.5% (active) in test [1] (at 50.0 µM); 99% (active) in test [2] (setting [7]); 99% (active) in test [2] (setting [8]); 98% (active) in test [2] (at 50.0 µM). The growth inhibition is 99% (active) in test [3] (setting [7]); 99% (active) in test [3] (setting [8]); 86.2% (active) in test [3] (at 50.0 µM); 76% (active) in test [4] (setting [7]); 98% (active) in test [4] (setting [8]); 94.1% (active) in test [4] (at 50.0 µM). Further, the growth inhibition in test [5] (setting [7]) is 99% (active); in test [5] (setting [8]), 98% (active); in test [5] (at 50.0 µM), 97.6% (active); in test [6] (setting [7]), 99% (active); in test [6] (setting [8]), 99% (active); in test [6] (at 50.0 µM), 96.5% (active).

Consider `Cc1c([C@H](C)[C@@H]2NC[C@@H](C)C[C@H]2O)ccc2c1C[C@H]1[C@H]2CC=C2C[C@@H](O)CC[C@@]21C`, for which the growth inhibition in test [1] (setting [7]) was 10% (inactive) and -5% (inactive); in test [1] (setting [8]), 71% (active) and 36% (inactive); in test [1] (at 50.0 µM) it was 84.3% (active) and 88.5% (active); in test [2] (setting [7]), -1% (inactive); in test [2] (setting [8]), 52% (inactive) and 0% (inactive); in test [2] (at 50.0 µM), 75.2% (active) and 79.2% (active). The growth inhibition was 7% (inactive) and -12% (inactive) in test [3] (setting [7]); 85% (active) and 6% (inactive) in test [3] (setting [8]); 76.8% (active) and 86.2% (active) in test [3] (at 50.0 µM); -6% (inactive) and -7% (inactive) in test [4] (setting [7]); 58% (inactive) and 8% (inactive) in test [4] (setting [8]); 77.3% (active) and 82.8% (active) in test [4] (at 50.0 µM). The growth inhibition in test [5] (setting [7]) is 11% (inactive) and -18% (inactive); in test [5] (setting [8]) it was 74% (active) and 1% (inactive); in test [5] (at 50.0 µM), 86.2% (active) and 19.4% (inactive); in test [6] (setting [7]) it was 2% (inactive) and 0% (inactive); in test [6] (setting [8]), 59% (inactive) and 40% (inactive); in test [6] (at 50.0 µM), 85% (active) and 87.5% (active).

In the case of `Cc1ccc(C(=O)CCl)o1`, the growth inhibition in test [1] (setting [7]) is -114% (inactive); in test [1] (setting [8]), 97% (active); in test [1] (at 50.0 µM) it was 98.7% (active); in test [2] (setting [7]), -29% (inactive); in test [2] (setting [8]), 98% (active); in test [2] (at 50.0 µM), 99.7% (active). Also, the growth inhibition was -46% (inactive) in test [3] (setting [7]); 94% (active) in test [3] (setting [8]); 76% (active) in test [3] (at 50.0 µM); -54% (inactive) in test [4] (setting [7]); 77% (active) in test [4] (setting [8]); 71.4% (active) in test [4] (at 50.0 µM). For the same molecule, the growth inhibition is -34% (inactive) in test [5] (setting [7]); 98% (active) in test [5] (setting [8]); 99.2% (active) in test [5] (at 50.0 µM); -96% (inactive) in test [6] (setting [7]); 95% (active) in test [6] (setting [8]); 98.5% (active) in test [6] (at 50.0 µM).

Consider `CCCN1CN(c2ccccc2)C2(CCN(CCCC(=O)c3ccc(F)cc3)CC2)C1=O`, for which the growth inhibition is 11% (inactive) in test [1] (setting [7]); 17% (inactive) in test [1] (setting [8]); 35.7% (inactive) in test [1] (at 50.0 µM); 7% (inactive) in test [2] (setting [7]); 14% (inactive) in test [2] (setting [8]); -4.4% (inactive) in test [2] (at 50.0 µM). The growth inhibition is -17% (inactive) in test [3] (setting [7]); 12% (inactive) in test [3] (setting [8]); 60.5% (inactive) in test [3] (at 50.0 µM); 6% (inactive) in test [4] (setting [7]); 20% (inactive) in test [4] (setting [8]); 15.6% (inactive) in test [4] (at 50.0 µM). The growth inhibition was 4% (inactive) in test [5] (setting [7]); 35% (inactive) in test [5] (setting [8]); 38.9% (inactive) in test [5] (at 50.0 µM); 22% (inactive) in test [6] (setting [7]); 30% (inactive) in test [6] (setting [8]); 20.4% (inactive) in test [6] (at 50.0 µM).

As to `COC1CC2C(C[CH]1[Hg][Cl])C2(Cl)Cl` (configuration not stated), the growth inhibition is 99% (active) in test [1] (setting [7]); 99% (active) in test [1] (setting [8]); 99.5% (active) in test [1] (at 50.0 µM); 100% (active) in test [2] (setting [7]); 100% (active) in test [2] (setting [8]); 99.6% (active) in test [2] (at 50.0 µM). For the same molecule, the growth inhibition in test [3] (setting [7]) is 100% (active); in test [3] (setting [8]), 99% (active); in test [3] (at 50.0 µM), 99.5% (active); in test [4] (setting [7]) it was 99% (active); in test [4] (setting [8]), 99% (active); in test [4] (at 50.0 µM) it was 99.2% (active). The growth inhibition was 99% (active) in test [5] (setting [7]); 99% (active) in test [5] (setting [8]); 98% (active) in test [5] (at 50.0 µM); 99% (active) in test [6] (setting [7]); 99% (active) in test [6] (setting [8]); 99.5% (active) in test [6] (at 50.0 µM).

For `CC(Br)CN(CC(C)Br)c1ccc2c(c1)Cc1ccccc1-2` (configuration not stated), the growth inhibition was 12% (inactive) in test [1] (setting [7]); 73% (active) in test [1] (setting [8]); 82.8% (active) in test [1] (at 50.0 µM); 2% (inactive) in test [2] (setting [7]); 69% (inactive) in test [2] (setting [8]); 70.4% (active) in test [2] (at 50.0 µM). The growth inhibition was 8% (inactive) in test [3] (setting [7]); 87% (active) in test [3] (setting [8]); 93.2% (active) in test [3] (at 50.0 µM); -16% (inactive) in test [4] (setting [7]); 85% (active) in test [4] (setting [8]); 56.3% (inactive) in test [4] (at 50.0 µM). For the same molecule, the growth inhibition was -7% (inactive) in test [5] (setting [7]); 92% (active) in test [5] (setting [8]); 85.5% (active) in test [5] (at 50.0 µM); 2% (inactive) in test [6] (setting [7]); 82% (active) in test [6] (setting [8]); 91.7% (active) in test [6] (at 50.0 µM).

As for `CN1CC(C(=O)NC2(C)OC3(O)C4CCCN4C(=O)C(Cc4ccccc4)N3C2=O)C=C2c3cccc4[nH]cc(c34)CC21` (configuration not stated), the growth inhibition was 26% (inactive) and -4% (inactive) in test [1] (setting [7]); 35% (inactive) and 23% (inactive) in test [1] (setting [8]); 8.55% (inactive) and 49.2% (inactive) in test [1] (at 50.0 µM); 6% (inactive) and -1% (inactive) in test [2] (setting [7]); 14% (inactive) and 29% (inactive) in test [2] (setting [8]); 6.75% (inactive) and 70.6% (active) in test [2] (at 50.0 µM). Also, the growth inhibition in test [3] (setting [7]) was 4% (inactive) and -2% (inactive); in test [3] (setting [8]), 12% (inactive) and 50% (inactive); in test [3] (at 50.0 µM), -9.3% (inactive) and 61.7% (inactive); in test [4] (setting [7]), -15% (inactive) and 1% (inactive); in test [4] (setting [8]) it was 22% (inactive) and 15% (inactive); in test [4] (at 50.0 µM), -11.6% (inactive) and 40.9% (inactive). In addition, the growth inhibition in test [5] (setting [7]) was -24% (inactive) and 2% (inactive); in test [5] (setting [8]) it was 4% (inactive) and 30% (inactive); in test [5] (at 50.0 µM), 8.25% (inactive) and 57% (inactive); in test [6] (setting [7]), 2% (inactive) and -3% (inactive); in test [6] (setting [8]) it was 33% (inactive) and 65% (inactive); in test [6] (at 50.0 µM), 51.1% (inactive) and 73% (active).
